Data: ChEMBL document CHEMBL1157539, “Thousands of chemical starting points for antimalarial lead identification” (Nature, 2010)

system: Plasmodium falciparum; test: GSK_TCMDC: Inhibition of Plasmodium falciparum 3D7 in whole red blood cells, using parasite LDH activity as an index of growth. Test compounds present at 2uM; type: functional

Compound | Inhibition
N#Cc1ccc(NC(=O)NC2CCN(CCCCCNC(=O)/C=C/c3ccc(Cl)c(Cl)c3)CC2)cc1 | 98%
COc1ccc(CN(C)CCOc2ccc(NC(=O)c3cccc4c(=O)c5cc(SC)ccc5[nH]c34)cc2)cc1OC | 96%
Cc1ccc(S(=O)(=O)NC2CCN(CCNC(=O)Nc3cc(C)nc4ccccc34)C2)cc1 (stereo not given) | 97%
NC(=O)COc1c(C2CCN(CCCCNC(=O)c3ccc(-c4ccc(Cl)cc4)c(O)c3)CC2)ccc2c1CCCC2 | 100%
O=C(Nc1ccc(Cl)c(Cl)c1)N(Cc1ccccc1Br)C1CCNCC1 | 96%
CCc1c(C(=O)NC2CCC(N3CCC(c4ccccc4OC)CC3)CC2)[nH]c2ccc(OC)cc12 (stereo not given) | 100%
Cl.O=C(Nc1cccc(Cl)c1Cl)N1CCc2cc3nccc(N4CCN5CCC[C@H]5C4)c3cc21 | 98%
CS(=O)(=O)Nc1ccc2c(C3CCN(CCC4CCN(C(=O)/C=C/c5ccc(Cl)c(Cl)c5)CC4)CC3)c[nH]c2c1 | 99%
CNC(=O)C1Cc2c([nH]c3cc(Br)ccc23)C2(CCN(CCc3ccccc3)CC2)N1 (stereo not given) | 100%
CC(C)(C)c1ccc(CN2CCCCC(NC(=O)c3cc(-c4cccc(F)c4)cs3)C2)cc1.O=C(O)C(F)(F)F (stereo not given) | 98%
CCOc1cc(C)ccc1C1CCN(CCCCNC(=O)c2ccc(-c3ccc(C(F)(F)F)cn3)cc2)CC1.Cl | 99%
CCC1(CC)N=C(N)N=C(N)C1c1ccc(Cl)c(Cl)c1.Cl (stereo not given) | 98%
CN1CCCc2ccc(NC(=O)C=Cc3ccc(-c4ccc(F)cc4F)o3)cc2C1.O=C(O)C(F)(F)F | 98%
COc1ccc(NC(=O)[C@H](CC(C)C)Nc2cc(C)nc(NCc3cccc(C)c3)n2)cc1.O=C(O)C(F)(F)F | 100%
CCOc1ccc(C=CC(=O)Nc2ccc3nc(N4CCN(C)CC4)cc(C)c3c2)cc1OC | 100%
CON=C1CCC(Cn2ccnc2)(c2ccc(Cl)cc2Cl)CC1 (stereo not given) | 100%
CC(C)(C)c1ccc(NC(=O)c2ccc(CN3CCCN(Cc4cccc(O)c4)CC3)cc2)cc1.O=C(O)C(F)(F)F | 100%
COc1ccc(-c2ccc(NC(=O)c3cccc(C#N)c3)cc2)cc1CN1CCCN(C)CC1.O=C(O)C(F)(F)F | 100%
NS(=O)(=O)c1cccc(Br)c1 | 98%
Cc1ccccc1C1CCN(C2CCC(NC(=O)/C=C/c3c(F)ccc(F)c3F)CC2)CC1 (stereo not given) | 82%

Compound | Inhibition
ON=C(c1nc2ccccc2[nH]1)c1nc2ccccc2[nH]1 | 93%
CN1CCC(Oc2ccc(CN3CC[C@H](NC(=O)c4cccc(C#N)c4)C3)c3ccccc23)C1.O=C(O)C(F)(F)F (stereo not given in full) | 97%
Cc1ccc(-n2cc(CNCCCn3ccnc3)c(-c3cccc(C)c3)n2)cc1 | 99%
CCOc1cc(CNCCCCCCNCc2cc(OCC)c(OCC)c3ccccc23)c2ccccc2c1OCC.CS(=O)(=O)O | 100%
COc1ccc(CCNc2ccnc3cc(Cl)ccc23)cc1OC.Cl | 100%
CC(CCc1ccccc1)NCC(O)c1ccc2c(c1)S(=O)(=O)c1ccccc1N2 (stereo not given) | 95%
CC(C)(C)CC(=O)Nc1ccc(Nc2cc(-c3ccncc3)cc3ncc(C(N)=O)cc23)cc1 | 97%
CC(C)C(NC(=O)Cc1cccc2ccccc12)C(=O)Nc1cccc(C#N)c1 (stereo not given) | 92%
COc1ccc(C=NN=c2c3ccccc3[nH]c3ccccc23)c2ccccc12 | 82%
CN1CCC(NCc2ccc(-c3ccc(C(F)(F)F)cc3)cc2)CC1 | 99%
O=C(O)C(F)(F)F.O=c1cc(N2CCNCC2)c(Cl)nn1Cc1ccc(NS(=O)(=O)c2ccc(Oc3ccccc3)cc2)cc1 | 100%
Cc1cc(C)nc(-n2[nH]c(C)c(Cc3ccc(C(C)(C)C)cc3)c2=O)n1 | 88%
CCC(C)(C)C1CCc2[nH]c3ccccc3c(=O)c2C1 (stereo not given) | 97%
Cl.NOCCCCOc1ccccc1 | 99%
CCN(CCO)CCCC(C)Nc1ccnc2cc(Cl)ccc12.O=S(=O)(O)O (stereo not given) [HYDROXYCHLOROQUINE SULFATE] | 99%
Cc1cc(Nc2ccncc2)n2nc(C)c(-c3ccccc3Cl)c2n1 | 99%
O=C(C=Cc1ccc(Cl)c(Cl)c1)NCCCCCN1CCC(CCNC(=O)c2ccc3c(c2)OCO3)CC1 | 99%
COc1c(Br)cc(Br)cc1-c1ccc(CN2C3CCCC2CCC3)[nH]1.Cl | 88%
Cc1ccc(-c2cc3nc4c(c(NCCCn5ccnc5)n3n2)CCC4)cc1 | 94%
CCC(Cc1cnc2nc(N)nc(N)c2n1)c1ccc(C(=O)O)cc1 (stereo not given) | 93%

system: Plasmodium falciparum; test: GSK_TCMDC: Inhibition of Plasmodium falciparum Dd2 in whole red blood cells, using parasite LDH activity as an index of growth. Test compounds present at 2uM; type: functional

Compound | Inhibition
N#Cc1ccc(NC(=O)NC2CCN(CCCCCNC(=O)/C=C/c3ccc(Cl)c(Cl)c3)CC2)cc1 | 4%
COc1ccc(CN(C)CCOc2ccc(NC(=O)c3cccc4c(=O)c5cc(SC)ccc5[nH]c34)cc2)cc1OC | 98%
Cc1ccc(S(=O)(=O)NC2CCN(CCNC(=O)Nc3cc(C)nc4ccccc34)C2)cc1 (stereo not given) | 42%
NC(=O)COc1c(C2CCN(CCCCNC(=O)c3ccc(-c4ccc(Cl)cc4)c(O)c3)CC2)ccc2c1CCCC2 | 72%
O=C(Nc1ccc(Cl)c(Cl)c1)N(Cc1ccccc1Br)C1CCNCC1 | 8%
CCc1c(C(=O)NC2CCC(N3CCC(c4ccccc4OC)CC3)CC2)[nH]c2ccc(OC)cc12 (stereo not given) | 99%
Cl.O=C(Nc1cccc(Cl)c1Cl)N1CCc2cc3nccc(N4CCN5CCC[C@H]5C4)c3cc21 | 100%
CS(=O)(=O)Nc1ccc2c(C3CCN(CCC4CCN(C(=O)/C=C/c5ccc(Cl)c(Cl)c5)CC4)CC3)c[nH]c2c1 | 63%
CNC(=O)C1Cc2c([nH]c3cc(Br)ccc23)C2(CCN(CCc3ccccc3)CC2)N1 (stereo not given) | 31%
CC(C)(C)c1ccc(CN2CCCCC(NC(=O)c3cc(-c4cccc(F)c4)cs3)C2)cc1.O=C(O)C(F)(F)F (stereo not given) | 84%
CCOc1cc(C)ccc1C1CCN(CCCCNC(=O)c2ccc(-c3ccc(C(F)(F)F)cn3)cc2)CC1.Cl | 45%
CCC1(CC)N=C(N)N=C(N)C1c1ccc(Cl)c(Cl)c1.Cl (stereo not given) | 20%
CN1CCCc2ccc(NC(=O)C=Cc3ccc(-c4ccc(F)cc4F)o3)cc2C1.O=C(O)C(F)(F)F | 20%
COc1ccc(NC(=O)[C@H](CC(C)C)Nc2cc(C)nc(NCc3cccc(C)c3)n2)cc1.O=C(O)C(F)(F)F | 90%
CCOc1ccc(C=CC(=O)Nc2ccc3nc(N4CCN(C)CC4)cc(C)c3c2)cc1OC | 70%
CON=C1CCC(Cn2ccnc2)(c2ccc(Cl)cc2Cl)CC1 (stereo not given) | 56%
CC(C)(C)c1ccc(NC(=O)c2ccc(CN3CCCN(Cc4cccc(O)c4)CC3)cc2)cc1.O=C(O)C(F)(F)F | 62%
COc1ccc(-c2ccc(NC(=O)c3cccc(C#N)c3)cc2)cc1CN1CCCN(C)CC1.O=C(O)C(F)(F)F | 70%
NS(=O)(=O)c1cccc(Br)c1 | 0%
Cc1ccccc1C1CCN(C2CCC(NC(=O)/C=C/c3c(F)ccc(F)c3F)CC2)CC1 (stereo not given) | 33%

Compound | Inhibition
ON=C(c1nc2ccccc2[nH]1)c1nc2ccccc2[nH]1 | 68%
CN1CCC(Oc2ccc(CN3CC[C@H](NC(=O)c4cccc(C#N)c4)C3)c3ccccc23)C1.O=C(O)C(F)(F)F (stereo not given in full) | 30%
Cc1ccc(-n2cc(CNCCCn3ccnc3)c(-c3cccc(C)c3)n2)cc1 | 36%
CCOc1cc(CNCCCCCCNCc2cc(OCC)c(OCC)c3ccccc23)c2ccccc2c1OCC.CS(=O)(=O)O | 99%
COc1ccc(CCNc2ccnc3cc(Cl)ccc23)cc1OC.Cl | 92%
CC(CCc1ccccc1)NCC(O)c1ccc2c(c1)S(=O)(=O)c1ccccc1N2 (stereo not given) | 4%
CC(C)(C)CC(=O)Nc1ccc(Nc2cc(-c3ccncc3)cc3ncc(C(N)=O)cc23)cc1 | 85%
CC(C)C(NC(=O)Cc1cccc2ccccc12)C(=O)Nc1cccc(C#N)c1 (stereo not given) | 91%
COc1ccc(C=NN=c2c3ccccc3[nH]c3ccccc23)c2ccccc12 | 23%
CN1CCC(NCc2ccc(-c3ccc(C(F)(F)F)cc3)cc2)CC1 | 71%
O=C(O)C(F)(F)F.O=c1cc(N2CCNCC2)c(Cl)nn1Cc1ccc(NS(=O)(=O)c2ccc(Oc3ccccc3)cc2)cc1 | 0%
Cc1cc(C)nc(-n2[nH]c(C)c(Cc3ccc(C(C)(C)C)cc3)c2=O)n1 | 61%
CCC(C)(C)C1CCc2[nH]c3ccccc3c(=O)c2C1 (stereo not given) | 96%
Cl.NOCCCCOc1ccccc1 | 2%
CCN(CCO)CCCC(C)Nc1ccnc2cc(Cl)ccc12.O=S(=O)(O)O (stereo not given) [HYDROXYCHLOROQUINE SULFATE] | 0%
Cc1cc(Nc2ccncc2)n2nc(C)c(-c3ccccc3Cl)c2n1 | 93%
O=C(C=Cc1ccc(Cl)c(Cl)c1)NCCCCCN1CCC(CCNC(=O)c2ccc3c(c2)OCO3)CC1 | 2%
COc1c(Br)cc(Br)cc1-c1ccc(CN2C3CCCC2CCC3)[nH]1.Cl | 83%
Cc1ccc(-c2cc3nc4c(c(NCCCn5ccnc5)n3n2)CCC4)cc1 | 21%
CCC(Cc1cnc2nc(N)nc(N)c2n1)c1ccc(C(=O)O)cc1 (stereo not given) | 0%
